# HPGD inh = qHTS Assay for Inhibitors of HPGD (15-Hydroxyprostaglandin Dehydrogenase) | purified HPGD, NADH fluorescence kinetic, PGE2 substrate | 150,000 compounds, 4.3% hits | Potency, µM, inactives show at the highest dose activity change, negative = inhibition, actives largely listed as inhibitors | 15-hydroxyprostaglandin dehydrogenase [NAD(+)] (Homo sapiens), P15428; note: potency is the fitted concentration of half-maximal effect
# Target sequence (P15428 whole entry, looked up): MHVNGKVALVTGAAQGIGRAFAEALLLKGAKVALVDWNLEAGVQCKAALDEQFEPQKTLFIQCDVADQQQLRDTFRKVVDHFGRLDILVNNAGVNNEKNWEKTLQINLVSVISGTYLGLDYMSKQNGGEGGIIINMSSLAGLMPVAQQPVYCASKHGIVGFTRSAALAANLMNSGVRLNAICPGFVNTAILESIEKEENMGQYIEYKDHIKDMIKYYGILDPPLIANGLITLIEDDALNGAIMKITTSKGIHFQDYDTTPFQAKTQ
#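 NADH formation kinetics: reaction with 30 uM PGE2 and 1 mM NAD+ (final), 20 nM enzyme, Tris-HCl pH 8 with Tween 20, after 15 min compound preincubation at room temperature. Fluorescence change, last versus first of five reads.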
# Lamin A splicing = qHTS Assay for Modulators of Lamin A Splicing; Potency, µM (series often up to 46.1 µM), for the others: at the highest dose ratio change, negative = inhibition, most hits filed as inhibitors; HeLa LMNA splicing GFP/RFP minigene ratio, 48 h; 200,000 compounds, 0.01% hits; AID 1487, 2009; active = well fitted inhibition curve with a large enough effect in the signal ratio, with a control signal flat, not every such curve was filed as active; inconclusive = small, poorly fitted or top-dose-only effect, or effect the other way, or a change in a side signal; the % refers to the signal ratio; note: potency is the fitted concentration of half-maximal effect
#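 S3 HeLa cells stably expressing lamin A-EGFP splicing minigene plus DsRed2, 600 cells/well, 48 h compound exposure at 37C. Laser-scanning cytometry; analysed as GFP (500-530 nm)/RFP (575-640 nm) total intensity ratio; 0.5% DMSO vehicle.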
# PNC inhibitor = High Content Assay for Compounds that inhibit the Assembly of the Perinucleolar Compartment; PC3M PTB-GFP, PNC prevalence imaging, 16 h; hits give low values; activity change (PNC), negative = inhibition, % at 10 µM; 140,000 compounds, 3.1% hits; AID 2417, 2010;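 active = readout at or below -70, meaning at least 70% loss of cells showing the perinucleolar compartment, a nuclear body marking cancer cells; inconclusive = readout between -30 and a set limit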;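 note: plate controls were DMSO wells for no effect and camptothecin positive control wells for full effect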
#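 PC3M cells stably expressing PTB-GFP, 750–1000 cells/well, treated 16 h at 37 °C with compound (23 nl of library stock), in duplicate. After paraformaldehyde fixation and Hoechst stain, imaged at 20x; PNC prevalence scored by image analysis.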
# ALDH1A1 block = qHTS Assay for Inhibitors of Aldehyde Dehydrogenase 1 (ALDH1A1). Purified ALDH1A1, NADH fluorescence, propionaldehyde substrate. 220,000 compounds, 7.3% hits. Aldehyde dehydrogenase 1A1 (Homo sapiens), P00352. Potency, µM (top dose mostly 75.3 µM), for inactives: at the highest dose activity, negative = inhibition, usual class: inhibitors. AID 1030, 2008;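 note: potency is the fitted concentration of half-maximal effect; plate controls were no enzyme wells and a reference inhibitor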
# Luc counter = Counterscreen for Luciferase (Kinase-Glo TM) Inhibition; Potency, µM (titrated, usually from 38.3 µM), for inactives: at the highest dose activity change, negative = inhibition, actives largely listed as inhibitors; Kinase-Glo luciferase, ATP luminescence, 8 min; 200,000 compounds, 0.28% hits; Luciferin 4-monooxygenase (Photuris pensylvanica), Q27757; active = well fitted inhibition curve with a large enough effect; inconclusive = small, poorly fitted or top-dose-only effect; note: potency is the fitted concentration of half-maximal effect; nearly all actives have a fitted effect of over 60% in size
#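 Light output from Kinase-Glo luciferase with luciferin and 10 uM ATP in 50 mM imidazole pH 7.2, KCl, MgCl2, Tween 20, BSA; compound pin-delivered, 8-min ambient incubation, then luminescence read.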
# * hit, by the source's call; ? = inconclusive; . = no result given; [ ] = dose if it differs, or a comment. Compounds with a hit are over-represented: about 10% of the library has one in this group of screens. Unless noted, calls come from the whole dose curve; as a rule, active = well fitted inhibition curve with a large enough effect (not every such curve was filed as active); inconclusive = small, poorly fitted or top-dose-only effect, or another doubt; inactive = no such curve, though single readings can be large or run the other way. Unless noted, % is set by controls: 0 for no effect and ±100 for the full control effect.
SMILES,HPGD inh,Lamin A splicing,PNC inhibitor,ALDH1A1 block,Luc counter
Cc1csc(SCc2ccc(C(=O)O)cc2)n1,-24%,13%,-111*,7%,-2%
CCn1c(=O)n(CC)c2cc(N3CCCCC3)c(NC(=O)Nc3cc(Cl)ccc3OC)cc21,.,3%[46 µM],.,.,.
Cc1ccc(-c2nnn(CC(=O)NCCC3=CCCCC3)n2)cc1,-13%,-2%,-21,28µM*,0%
COc1ccc(-n2c(=S)[nH]c3cc(C(=O)NCc4ccco4)ccc3c2=O)cc1OC,-13%,11%,-22,0.11µM*,8%
O=C(NC1CC(=O)N(c2cccc(F)c2)C1)C1CC1 (centres undefined),.,-6%[46 µM],.,.,.
COc1ccc(O[C@H]2C=C[C@@H](c3ccccc3)O[C@H]2COC(=O)CC/C(C)=N\O[C@@H](C)c2cn([C@H]3COC[C@H]3O)nn2)cc1,.,.,.,-3%[13.5 µM],.
O=C(O)c1cc(O)c2c(c1)C(=O)c1cccc(O)c1C2=O,?,?,61,?,-2%
O=C(CSc1nc2scc(-c3ccccc3)c2c(=O)[nH]1)N1CCCCC1,.,.,.,1.8µM*,-1%
C/C(=N\NC(=O)c1ccccc1O)c1c(O)cc(C)oc1=O,?,-8%,19,?,-5%
Nc1nc(-c2ccc3c(c2)CCC(=O)N3)cs1,.,24%[46 µM],.,?,-15%
O=C(CSc1nc(-c2ccccc2)cs1)NC(=O)NCc1ccco1,-19%,?,-22,?,-6%
O=C(NCSc1ccnc(SCNC(=O)c2ccc(F)cc2)n1)c1ccc(F)cc1,22µM*,7%,-97*,?,-1%
O=C(c1cn(-c2ccccc2)nc1-c1cccs1)N1CCN(c2ccc(F)cc2)CC1,.,?,-109*,?,.
COc1ccc(Br)cc1C(=O)N/N=C/c1ccc2c(c1)n(C)c(=O)n2C,?,-2%,-82*,?,0%
COc1cc2c(cc1OC)C1=C(C#N)CN(C3CCCCC3)CN1CC2,?,1%,25,?,14%
OCCSc1nnc(Nc2ccccc2)s1,-24%,-8%,-17,?,-29%
C[C@H]1COC(=O)[C@H]2CCCN2C(=O)[C@@H](C)COC(=O)[C@H]2CCCN2C1=O,.,.,.,-8%[13.5 µM],.
S=C1NC2=C(CCCC2)C2(CCCCC2)N1,-13%,-9%,320,0.32µM*,3%
CC(=O)N1CCCc2cc(S(=O)(=O)CCC(=O)N3CCN(c4cccc(C)c4)C(C)C3)ccc21 (centres undefined),-10%,4%,-9,18µM*,18%
CCOc1ccc(S(=O)(=O)N2CCCCCC2)cc1,-18%,7%,?,-3%,-2%
CCC(=O)Nc1nc2ccc(S(C)(=O)=O)cc2s1,-13%,-5%,-100*,2%,2%
O=C1CN(CC(=O)N2CCOCC2)c2ccccc2O1,-6%,2%,-118*,9.5µM*,-1%
O=C(Nc1cnn(Cc2ccc(F)cc2)c1)c1cnccn1,-21%,-10%,-129*,-5%,3%
COCCNC(=O)c1ccc(C(=O)C(=O)c2ccccc2)cc1,14µM*,0%,24,-13%,-1%
Cc1cc(C(=O)CCl)c(C)n1Cc1ccco1,.,.,.,0.1µM*,-1%
SMILES,HPGD inh,Lamin A splicing,PNC inhibitor,ALDH1A1 block,Luc counter
CCN(CC)S(=O)(=O)c1ccc2c(c1)N(CC(=O)N1CCN(c3ccc(OC)cc3)CC1)C(=O)CO2,.,6%[46 µM],.,.,.
O=c1c2ccccc2nc2n1C(CBr)CS2 (centres undefined),.,-26%[46 µM],.,-2%,1%
O=C(NCc1ccccn1)C1CCN(C(=O)c2cc3sccc3n2Cc2ccc(F)cc2)CC1,.,1%[9.22 µM],.,?,-2%
NNc1nc(-c2ccccc2)c2ccccc2n1,.,-21%[46 µM],.,1%,0%
O=C1C(Nc2ccccc2)=C/C(=N/S(=O)(=O)c2cccs2)c2ccccc21,-11%,?,-81*,?,?
COc1ccc(C(=O)NCCSCc2ccc(C)cc2)cc1,0%,0%[0.0737 µM],-13,2.2µM*,-1%
O=C1c2cccc3cccc(c23)C(=O)N1CC1CCCO1 (centres undefined),.,9%[46 µM],.,?,1%
Cc1ccc(CCNC(=O)Cn2cccc2)cc1,14µM*,-8%,22,-10%,-4%
COc1ccc(-c2nc3sc(CCNC(=O)C(=O)Nc4c(C)cccc4C)c(C)n3n2)cc1,.,5%[46 µM],.,.,.
N#Cc1nc(-c2ccc(COc3ccc(Cl)cc3)o2)oc1N1CCC(C(N)=O)CC1,.,3%[46 µM],.,.,.
COC(=O)NC(CCc1ccccc1)C(C(=O)OC)C(=O)OC (centres undefined),-8%,.,.,7%,-6%
CC(=O)Nc1ccc(S(=O)(=O)n2nc(-c3ccc(C)cc3)nc2N)cc1,6.3µM*,?,-15,5%,3%
S=c1[nH]nc(-c2cc(-c3ccco3)[nH]n2)n1-c1cccc2ccccc12,11µM*,0%,?,?,1%
NS(=O)(=O)c1ccc(NC(=S)NCc2ccccc2Cl)cc1,-18%,-5%,-21,25µM*,1%
CC1CCN(C(=O)c2ccc(N(C)S(C)(=O)=O)cc2)CC1,14µM*,-1%,?,3%,0%
O=C(CCS(=O)(=O)c1cc2c(cc1Cl)NC(=O)CO2)NCCc1ccc(Cl)cc1,.,6%[46 µM],.,.,.
CN(C)/C=N/C1=C(C#N)C(c2cccs2)c2ccc3ccccc3c2O1 (centres undefined),.,.,.,0.32µM*,2%
C1CCC(NC(=NC2C3CC4CC(C3)CC2C4)N2CCOCC2)CC1 (centres undefined),.,.,.,0%,.
CCN1C(=O)c2cccc3c(NS(=O)(=O)c4ccc(NC(C)=O)cc4)ccc1c23,-11%,?,8,?,2%
C=CCSc1nc2c(c(=O)[nH]c(=O)n2C)n1CC,14µM*,3%,?,14µM*,1%
N#Cc1cc2ccccc2nc1SCc1ccccn1,25µM*,4%,-5,-7%,7%
O=C(NCC1CCCO1)c1cccc(Br)c1 (centres undefined),25µM*,-1%,-15,7%,3%
O=S(=O)(O)c1ccc(-c2nnc(-c3ccccn3)nc2-c2ccc(S(=O)(=O)O)o2)o1,-5%,.,.,?,-2%[7.66 µM]
NS(=O)(=O)c1cc2c(cc1C(F)(F)F)N[C@H](Cc1ccccc1)NS2(=O)=O,-2%,?,.,3%[20.9 µM],3%[17.1 µM]
N=C(C[C@@H](O)COc1ccccc1-c1ccccc1)N1CCCCC1,5%,.,.,5%,-4%
COc1ccc(NS(=O)(=O)c2cccc(C(=O)N/N=C(\C)c3ccncc3)c2)cc1,-16%,?,-91*,?,4%
